Source: PubChem BioAssay (National Center for Advancing Translational Sciences (NCATS))
Shown are actives, neighbours in structure and some others; about 10% of the full set was active somewhere.
ALDH1A1 block = qHTS Assay for Inhibitors of Aldehyde Dehydrogenase 1 (ALDH1A1) | Aldehyde dehydrogenase 1A1 (Homo sapiens), P00352 | Purified ALDH1A1, NADH fluorescence, propionaldehyde substrate | Potency, µM (top dose mostly 75.3 µM), without a hit: top-dose activity, negative = inhibition, hits mostly inhibitors | 220,000 tested, 7.3% active | AID 1030, 2008; active = well fitted inhibition curve with a large enough effect, not every such curve was filed as active; inconclusive = small, poorly fitted or top-dose-only effect, or another doubt; inactive = no such curve, though single readings can be large or run the other way;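 note: potency is the fitted concentration of half-maximal effect; plate controls were no enzyme wells and a reference inhibitor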
GLA inh pH 4.5 = qHTS Assay for Inhibitors of Human alpha-Galactosidase at pH 4.5; Alpha-galactosidase A (Homo sapiens), P06280; purified enzyme, 4-MU-alpha-Gal fluorescence, pH 4.5; activity change, negative = inhibition, % at 105 µM; 230,000 tested, under 10 active;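 note: 0% = full activity with enzyme and -100% = basal without enzyme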
GLA spleen mod = qHTS Assay for Inhibitors and Activators of Human alpha-Galactosidase From Spleen Homogenate; 240,000 tested, 0.008% active; human spleen homogenate, 4MU-alpha-Gal fluorescence, 40 min; Potency, µM (highest dose often 80 µM), inactives show at the highest dose activity change, negative = inhibition, most hits filed as inhibitors;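 note: potency is the fitted concentration of half-maximal effect; 0% = enzyme with vehicle and -100% = no enzyme basal signal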
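Inhibition or activation of alpha-galactosidase in human spleen homogenate is scored by 4-MU fluorescence after 40 min at 37C, pH 5.0, with 1 mM substrate. AC50s come from concentration-response fitted to the Hill equation.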
HPGD block = qHTS Assay for Inhibitors of HPGD (15-Hydroxyprostaglandin Dehydrogenase); purified HPGD, NADH fluorescence kinetic, PGE2 substrate; Potency, µM, for inactives: at the highest dose activity change, negative = inhibition, usual class: inhibitors; 150,000 tested, 4.3% active; active = well fitted inhibition curve with a large enough effect, not every such curve was filed as active; inconclusive = small, poorly fitted or top-dose-only effect, or another doubt; inactive = no such curve, though single readings can be large or run the other way; note: potency is the fitted concentration of half-maximal effect; % is set by controls: 0 for no effect and ±100 for the full control effect
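20 nM HPGD preincubated 15 min at room temperature with compound in 50 mM Tris-HCl pH 8, 0.01% Tween 20. Started with 1 mM NAD+ and 30 uM prostaglandin E2; NADH fluorescence (360/450 nm) read 5 times over 30-s intervals, last minus first.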
PNC inhibitor = High Content Assay for Compounds that inhibit the Assembly of the Perinucleolar Compartment. PC3M PTB-GFP, PNC prevalence imaging, 16 h; active compounds read low. 140,000 tested, 3.1% active. activity change (PNC), negative = inhibition, % at 10 µM;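 active = readout at or below -70, meaning at least 70% loss of cells showing the perinucleolar compartment, a nuclear body marking cancer cells; inconclusive = readout between -30 and a set limit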;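 note: plate controls were DMSO wells for no effect and camptothecin positive control wells for full effect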
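Compounds are pinned in duplicate onto adhered PC3M cells stably expressing GFP-tagged PTB and incubated 16 h at 37 C. Cells are then fixed, nuclei stained with Hoechst, and PNC-positive cells counted.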
12-hLO inh = qHTS Assay for Inhibitors of 12-hLO (12-human lipoxygenase) | Polyunsaturated fatty acid lipoxygenase ALOX12 (Homo sapiens), P18054 | purified 12-hLO, xylenol orange hydroperoxide absorbance | Potency, µM (series often up to 57.1 µM), inactives show at the highest dose activity change, negative = inhibition, usual class: inhibitors | 150,000 tested, 0.12% active | AID 1452, 2008; note: potency is the fitted concentration of half-maximal effect; % is set by controls: 0 for no effect and ±100 for the full control effect; nearly all actives have a fitted effect of over 55% in size
Target sequence (P18054 whole entry, looked up): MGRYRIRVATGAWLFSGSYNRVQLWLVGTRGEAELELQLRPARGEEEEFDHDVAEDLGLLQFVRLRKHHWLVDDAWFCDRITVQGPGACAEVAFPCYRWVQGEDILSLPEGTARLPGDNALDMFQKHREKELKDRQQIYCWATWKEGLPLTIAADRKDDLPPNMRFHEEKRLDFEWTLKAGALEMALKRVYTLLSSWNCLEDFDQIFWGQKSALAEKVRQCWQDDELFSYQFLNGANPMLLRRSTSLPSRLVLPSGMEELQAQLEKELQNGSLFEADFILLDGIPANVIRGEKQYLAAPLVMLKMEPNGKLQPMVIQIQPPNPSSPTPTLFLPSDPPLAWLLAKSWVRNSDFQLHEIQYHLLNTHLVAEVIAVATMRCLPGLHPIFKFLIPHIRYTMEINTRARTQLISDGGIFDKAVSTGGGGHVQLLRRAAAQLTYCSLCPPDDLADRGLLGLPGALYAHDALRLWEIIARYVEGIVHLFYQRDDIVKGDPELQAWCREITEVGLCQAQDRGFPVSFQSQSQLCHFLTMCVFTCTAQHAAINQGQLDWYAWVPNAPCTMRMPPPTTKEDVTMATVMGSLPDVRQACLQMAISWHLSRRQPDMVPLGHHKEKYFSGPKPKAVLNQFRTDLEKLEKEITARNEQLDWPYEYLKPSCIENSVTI
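Xylenol orange chromogenic assay: hydroperoxide from 12hLO oxidises Fe(II), giving red-shifted Fe(III)-XO absorbance. Conditions: 150 nM enzyme, 40 uM arachidonic acid, 25 mM Hepes pH 7.0, 0.01% Triton X-100, 30 min, room temperature.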
HPGD inh cf = Confirmation qHTS Assay for Inhibitors of HPGD (15-Hydroxyprostaglandin Dehydrogenase); Potency, µM (series often up to 57.1 µM), without a hit: at the top dose activity change, negative = inhibition, actives largely listed as inhibitors; 90 tested, 90% active; recombinant HPGD, NADH fluorescence, PGE2 substrate; shares compounds with HPGD block; calls by dose curve
* hit, by the source's call; ? = inconclusive; . = no result shown; ! = not active in a repeat; [ ] = dose if it differs, or a comment. Unless noted, calls come from the whole dose curve; as a rule, active = well fitted curve in the direction sought with a large enough effect; inconclusive = small, poorly fitted or top-dose-only effect, or another doubt; inactive = no such curve, though single readings can be large; an effect the other way counts as inactive or inconclusive.

SMILES | ALDH1A1 block | GLA inh pH 4.5 | GLA spleen mod | HPGD block | PNC inhibitor | 12-hLO inh | others
Cc1ccc(-c2cc(-c3ccccc3)no2)c(O)c1 | -10.4% | 4.1 | -1.2% | -15.4% | 37.6 | -3.4%
COc1ccc(/C=N/N2CCOCC2)cc1COc1ccc(Cl)cc1 | 3.0% | -18.2 | 0.8% | -7.9% | -111.3* | -3.3%
COCC(=O)Nc1ccc(C(C)C)cc1 | -2.1% | -4.8 | -2.1% | 17.8µM* | ? | -4.8%
O=C(c1ccc(N2C(=O)C3CCCCC3C2=O)cc1)N1CCCCC1 (stereo not drawn) | ? | -1.2 | 1.2% | 1µM* | 14.8 | -0.9% | HPGD inh cf=0.562µM*
O=c1[nH]c2ccc(S(=O)(=O)Nc3ccc(-c4nnc5n4CCCCC5)cc3)cc2o1 | -3.9% | 8.3 | -2.6% | 0.199µM* | ? | -2.8% | HPGD inh cf=0.126µM*
COc1ccc(/C(C)=N/NC(=O)c2ccc(NS(=O)(=O)c3cccs3)cc2)cc1 | . | 2.0 | -6.0% | . | . | .
Cn1c2ccccc2c2c(C(=O)N3CCN(c4ccccc4)CC3)cn(C3CCCC3)c(=O)c21 | ? | 2.3 | -9.9% | ? | -113.4* | -6.5%
CC1=CCC2C(=O)N(c3ccc(C(=O)N4CCCCCC4)cc3)C(=O)C2C1 (stereo not drawn) | ? | 3.6 | -9.9% | 1.41µM* | 25.9 | 2.4% | HPGD inh cf=0.794µM*
Cc1ccc(C(C)C)cc1NC(=O)Nc1ccc([N+](=O)[O-])cc1 | . | -4.6 | -4.6% | . | . | .
O=C(c1ccc(N2C(=O)C3CC=C(Cl)CC3C2=O)cc1)N1CCCCC1 (stereo not drawn) | 17.8µM* | -4.0 | 1.2% | 0.501µM* | -24.8 | -6.2% | HPGD inh cf=0.251µM*
CN1CCCC[C@@H]1CCN1c2ccccc2Sc2ccc(S(C)=O)cc21 (stereo partly drawn) | -4.8%[20.9 µM] | -1.5 | 5.1%[29.1 µM] | 3.16µM*! | . | -4.9%[11.4 µM]
Cc1[nH]c2c(Cl)cccc2c1CCNC(=O)C1CCCCC1C(=O)OCC(F)(F)F (stereo not drawn) | ? | 4.7 | -5.0% | -3.9% | -119.3* | -4.0%
CN(C)C(CNC(=O)c1ccc2c(=O)n(-c3ccccc3F)c(=S)[nH]c2c1)Cc1ccccc1 (stereo not drawn) | 12.6µM* | -2.4 | 1.4% | . | . | .
COc1ccc(CCN(Cc2cc3cc(C)ccc3[nH]c2=O)C(C)=O)cc1OC | 2.1% | 0.0 | 0.1% | . | . | .
O=C(Nc1ccc(-n2nncc2-c2ccco2)cc1)c1cc2ccccc2oc1=O | -11.8% | 0.0 | -5.1% | -17.9% | 36.7 | -2.5%
Cn1cc(C(=O)N2CCc3ccccc32)cn1 | 4.8% | -1.6 | -1.8% | -7.7% | 55.5 | -4.3%
N#C/C(=C\c1ccc(-c2ccc([N+](=O)[O-])cc2)o1)C(=O)Nc1nc(-c2cccs2)cs1 | . | -3.7 | 3.3% | . | . | .
CC(=O)OC1CC[C@@]2(C)C(CC[C@@]3(C)C2CC=C2C4CC(C)(C)CC[C@]4(C(=O)O)CC[C@@]23C)C1(C)C (stereo partly drawn) | 4.8% | 9.2 | 6.6% | -4.7% | . | -2.7%
CC1N(O)C(c2ccc(Cl)cc2Cl)N(O)C1(C)C (stereo not drawn) | 14.1µM* | . | -10.3% | -2.7% | 16.3 | -7.3%
O=C(O)CCSCc1ccccc1 | 1.7%[13.5 µM] | . | . | -9.9% | . | -2.1%[11.4 µM]
CCCCCC(=O)NNC(=S)NC(=O)c1cccc([N+](=O)[O-])c1 | 1.26µM* | 4.0 | 0.1% | 10µM* | 14.3 | -11.5%
CCN(CC)S(=O)(=O)c1ccc(N2CCOCC2)c(NC(=O)CC(C)(C)C)c1 | . | 2.7 | 0.7% | . | . | .
COC/C=C/C1=CC2=CC(=O)C(C)(OC(=O)CCc3ccccc3)C(=O)C2=CO1 (stereo not drawn) | 7.2% | -7.0 | 4.4% | -5.3% | . | 7.3%
COc1ccc(S(=O)(=O)Cc2ccc(C(=O)N3CCCC3)o2)cc1 | ? | -0.3 | -5.8% | -15.2% | ? | 3.1%
CCOC(=O)Cn1c(=N)n(CCOc2ccc(Br)cc2)c2ccccc21 | 9.6% | -12.9 | 1.7% | . | . | .
SMILES | ALDH1A1 block | GLA inh pH 4.5 | GLA spleen mod | HPGD block | PNC inhibitor | 12-hLO inh | others
CCOC(=O)Cn1c(=O)oc2cc(S(=O)(=O)N3CCN(C(=O)c4ccco4)CC3)ccc21 | 1.1% | 3.4 | 6.0% | -7.3% | -1.5 | -3.2%
S=C(NCC1CCCO1)Nc1ccc(Nc2ccccc2)cc1 (stereo not drawn) | ? | 6.5 | 0.4% | . | . | .
CN(Cc1ccc(Cl)s1)C(=O)CCl | 0.355µM* | -3.4 | -2.1% | . | . | .
COc1ccc(-n2cc(C(=O)c3ccccc3O)cn2)cc1 | ? | -8.3 | 3.0% | . | . | .
Cc1ccc(N2C(S)=C(C#N)C(=O)NC2c2cccs2)cc1 (stereo not drawn) | 2.9% | -0.9 | 7.6% | 22.4µM* | -113.9* | ?
CCCCCCCCCCCCCCCCCCNC(=O)OCC(COP(=O)([O-])OCC[n+]1ccsc1)OC (stereo not drawn) | 5.3% | -5.5 | -5.1% | -12.6% | . | .
CCCCC(=O)NC(=S)NNS(=O)(=O)c1ccccc1 | 8.91µM* | 4.2 | 2.7% | 20µM* | -27.4 | -2.9%
CCOC(=O)c1sc2nc3c(SCCC#N)cc(C(=O)c4cc(F)ccc4O)cn3c(=O)c2c1C | -11.9% | -7.3 | -3.8% | -11.5% | -13.7 | 3.1%
CSc1ccccc1N=Cc1nc(-c2ccccc2)oc1O | 5.01µM* | -7.8 | 2.0% | ? | 36.4 | -25.0%
Cc1cc2cc(CN(Cc3ccc4c(c3)OCO4)Cc3nnnn3C3CCCC3)c(=O)[nH]c2cc1C | 22.4µM* | -4.9 | 14.7% | -26.3% | 39.0 | -6.1%
Cc1cc(C)cc(NC(=S)NCC2CCCO2)c1 (stereo not drawn) | -9.4% | 0.7 | 5.6% | 14.1µM* | ? | -8.6%
CCOC(=O)c1c(C)[nH]c(C(=O)CN2CC(C)OC(C)C2)c1C (stereo not drawn) | 7.94µM* | 2.9 | 3.9% | -3.7% | 17.6 | -2.2%
CCn1c(C(C#N)/C(=N\S(=O)(=O)c2cccs2)c2ccccc2)nc2ccccc21 (stereo not drawn) | 10µM* | 11.4 | -4.8% | -6.7% | 9.8 | -0.4%
Fc1ccc(-c2nnc(CSc3nnc(-c4cccs4)o3)o2)cc1 | -1.9% | ? | -3.1% | ? | ? | 3.4%
COc1ccc(NC(=O)CN2CCN(CC(=O)Nc3ccc4c(c3)OCO4)CC2)cc1 | 6.31µM* | -6.5 | -0.6% | -4.7% | ? | 0.5%
